Bioassay records deposited in PubChem by Broad Institute.
aSyn 5UTR act = Activators via SNCA 5'UTR binding, MLPCN; alpha-synuclein 5'UTR reporter, activators screen; activity score, % (tested at 7.5 µM), hits read low; actives 7.1% (n = 300,000); AID 1814, 2009; in the data active means activity score below about -60%
A number is an active result; – = inactive. These entries were drawn from the full list.

SMILES	aSyn 5UTR act
O=C(Nc1ccc(NC(=O)c2ccco2)cc1)c1ccc2c(c1)OCCO2	–
O=Cc1cc2cc3c(cc2nc1Cl)OCCO3	-62
O=C(Nc1cnc2ccccc2c1)N1CCCCC1	-73.7
c1ccc(-c2nnnc3ccccc23)cc1	-165
CCN(CCn1cccn1)C(=O)CCc1nnc(CCCc2ccccc2)o1	-122
COc1ccc(C(=O)c2c[nH]c3ccccc23)cc1	-196
COc1ccc(-n2nc3cc(N)c(Br)cc3n2)cc1	-164
COc1ccc(-c2nc3ccccn3c2NCc2ccc3c(c2)OCO3)cc1	-91
CCCCCC(C)NC(=S)NC(=O)c1cc(S(=O)(=O)N2CCOCC2)ccc1C (stereo not drawn)	–
Cc1ccc(-c2cnn(-c3cccc(C(F)(F)F)c3)c2N)cc1	-147
CSC1=NC(C)(C)CC2(C)Nc3ccccc3N12 (stereo not drawn)	-87.8
O=C(/C=C/c1ccc(O)c(O)c1)c1ccccc1O	-293
CCOC(=O)/C(C#N)=C/c1c[nH]c2ccccc12	-66
Cc1ccc(-n2nc3cc(C)c(NC(=S)NC(=O)/C=C/c4ccco4)cc3n2)cc1	-256.8
O=C(NCc1ccc(F)cc1)Nc1ccccc1	-108
CC(=O)c1sc(NC(=O)c2ccccc2)nc1-c1ccccc1	-139
O=C(Nc1ccccc1)C1=C[C@@H](c2ccc(Br)cc2)C[C@@H](OCCCCO)O1	-95
COc1cccc(C(=O)NCCC2=CCCCC2)c1OC	-117
C/C(=N\Nc1ccccn1)c1ccc(C(C)C)cc1	-132.5
CCCc1nnc(NC(=S)Nc2ccccc2)s1	-126.6
COC(=O)Cc1ccc(NC(=O)c2ccc(Br)o2)cc1	-153
O=C(Nc1ccnc(=O)[nH]1)c1sc2ccccc2c1Cl	-111.1
CCOc1ccc(C2=Nn3c(nnc3-c3ccc(OC)cc3)SC2)cc1	–
O=C(NNc1ncnc2ccccc12)c1cccc(Cl)c1	-84.0
COc1ccc(/C=C/c2ccc3cccc(O)c3n2)c(OC)c1OC	-92
SMILES	aSyn 5UTR act
O=C1C(Cl)=C(Nc2ccccc2O)C(=O)N1c1ccccc1	-94
O/C(=C\c1nc2ccccc2nc1/C=C(\O)c1ccccc1)c1ccccc1	-73
CC(O)CN=c1cc(-c2ccccc2)oc2ccc(Cl)cc12 (stereo not drawn)	-239
C=CCn1c(C)cc(C2=NNC(=NC(C)(C)C)SC2)c1C	–
O=C(COC(=O)c1ccc[nH]c1=O)NCCc1ccc(Cl)cc1Cl	-97.7
CCC(=O)N1N=C(c2c(-c3ccccc3)c3cc(Cl)ccc3[nH]c2=O)CC1c1ccco1 (stereo not drawn)	–
Cc1ccc(-c2nc(C)c(C(=O)O)s2)cc1	-208.3
Cc1cccc(-c2nnc3n2N=C(c2ccccc2)CS3)c1	–
Oc1ccc(Nc2nc(N3CCCC3)c3ccccc3n2)cc1	-579
O=C(CSc1nnc(-c2ccc(O)cc2)o1)Nc1ccccc1Br	-132
O=C(N/N=C/c1ccc([N+](=O)[O-])o1)c1cc(-c2cccc(Br)c2)nc2ccccc12	-83
Cc1ccc(C(=O)N2C(=O)C(c3ccccc3)Oc3ccccc32)cc1 (stereo not drawn)	–
Cc1c(Cl)cccc1NC(CC(=O)c1ccccc1)C(=O)O (stereo not drawn)	-102
COc1cc(C)c(C(=O)CC(=O)c2c(C)cc(OC)cc2C)c(C)c1	–
CCCSc1nnc(NC(=O)Nc2ccccc2)s1	-92
COc1ccc(NC(=O)CSc2ccc3c4c(cccc24)C(=O)c2ccccc2-3)cc1	-65.5
CCOC(=O)N/N=C/C(Cl)=C/c1ccccc1	-127.8
O=C(COc1ccccc1Br)Nc1ccc2c(c1)OCCCO2	-133
CC(C)Oc1ccc(C(=O)Nc2nc3ccccc3[nH]2)cc1	–
COc1ccccc1N1CCN(/N=C/c2cccc(Cl)c2)CC1	-196
COc1ccc2nc(NC(=O)CSc3cn[nH]n3)sc2c1	-68
O=C(Nc1nccs1)c1ncc(Cl)c(Cl)c1Cl	-76
Cc1oc(=O)c(NC(=O)c2cccc(Cl)c2)cc1C(=O)c1ccccc1	-237
CCOC(=O)c1cc2c(=O)c3ccccc3oc2nc1C	-153
Cc1cccc(N2CCN(C(=O)c3ccc(CS(=O)(=O)c4ccccc4C)o3)CC2C)c1 (stereo not drawn)	–
SMILES	aSyn 5UTR act
COc1ccccc1CCc1nnc(CCC(=O)N(C)Cc2cccc3cnccc23)o1	-131.5
CCc1ccc(NC(=O)C(=O)NCC2CCCO2)cc1 (stereo not drawn)	-137
Fc1cccc2sc(Nc3nc4c(F)cccc4s3)nc12	-210.1
CCCCCOc1ccc(Br)cc1/C(C)=N/NC1=NCCN1	–
CCCc1ccc2oc(C(=O)N3CCC(O)CC3)c(C)c2c1	-89
Cn1c(CNc2ccccc2O)nc2ccccc21	-154
O=C1NCCc2c1[nH]c1ccc([N+](=O)[O-])cc21	–
